Results taken from ChEMBL document CHEMBL4513216, “Probing the Open Global Health Chemical Diversity Library for Multistage-Active Starting Points for Next-Generation Antimalarials” (ACS Infect Dis, 2020).
In all, about 69,000 compounds went through this assay and about 8,600 (12%) showed an effect of 50% or more. The sample holds strong results, similar compounds and a random draw of the others, so the mix is not that of the screen.

System: Plasmodium berghei
Test: Screen against P. berghei liver stage (PbLuc), transformed with Luciferase, at 10uM
Format: functional, HepG2
Settings: tested at 10 uM

Point of comparison: C[C@H](c1ccc(F)cc1)n1c(C2CCC2)n[nH]c1=O, INHIBITION -6.59%. Against it:
- CCc1nnc2n1CCN(C(=O)c1ccc3c(c1)nnn3C)C2 — lower, -8.66%
- CS(=O)(=O)N1Cc2nccn2CC(CNC(=O)c2cccnc2)C1 (centres undefined) — higher, 2.79%
- CCOC(=O)CNc1nc(COC)nc2c1cnn2C — higher, -4.23%
- COC(=O)[C@@H](Nc1nc(C2CCCC2)nc2c1cnn2C)[C@@H](C)O — higher, 10.9%
- CCC(Nc1nccc(C2CCCC2)n1)c1ccncc1 (centres undefined) — higher, 84.1%
- COC(=O)[C@H](CSC)Nc1nc(C2CCCC2)nc2c1cnn2C — higher, 52.6%
- CC(=O)NCCNc1nc(C2CCCC2)nc2c1cnn2C — higher, 5.23%
- COCCN1CC(Nc2nc(C3CCCC3)nc3c2cnn3C)CC1=O (centres undefined) — higher, 25.1%
- CCOC(=O)CC(C)Nc1nc(C2CCCC2)nc2c1cnn2C (centres undefined) — higher, 61%
- CC(C)C[C@H](Nc1nc(C2CCCC2)nc2c1cnn2C)C(N)=O — higher, 61%
- CC(C)[C@H](Nc1nc(C2CCCC2)nc2c1cnn2C)C(N)=O — higher, 28.5%
- CCC(Nc1nccc(C2CCCC2)n1)c1ncccc1C (centres undefined) — lower, -24.8%
- CCC(Nc1nccc(C2CCCC2)n1)c1ccccn1 (centres undefined) — higher, 22.5%
- Cc1cc(CC(C)Nc2nc(C3CCCC3)nc3c2cnn3C)[nH]n1 (centres undefined) — higher, 45.1%
- Cc1c(C2CCCN(C(=O)c3ccn(C)n3)C2)n2c(nc1=O)CCC2 (centres undefined) — lower, -9.32%
- CC(=O)NCCNC(=O)NCC1Cc2ccccc2O1 (centres undefined) — higher, 1.56%
- CN(C)C(=O)CN1CCCCC1c1nc(N)ncc1-c1cccc(F)c1 (centres undefined) — higher, 39.8%
- CS(=O)(=O)NC1CCCN(C(=O)Nc2cccnc2)C1 (centres undefined) — higher, 37.3%
- Cc1noc(C)c1-c1nc(C2CCCN(CCC(N)=O)C2)ccc1CO (centres undefined) — lower, -19%
- O=C(CCN1C(=O)CC2(CCCC2)C1=O)NCCc1nccs1 — higher, 20%
- Cc1nc(NC(=O)C2(C)CN(C)CCO2)sc1C (centres undefined) — higher, 4.3%
- CCC(Nc1nc(C(C)C)nc2c1cnn2C)c1ccncc1 (centres undefined) — higher, 48%
- CCC(Nc1nc(C(C)C)nc2c1cnn2C)c1ccc(O)cc1 (centres undefined) — higher, 15.5%
- CC[C@H](Nc1nc(C(C)C)nc2c1cnn2C)c1ccccc1 — higher, 53.6%
- CCC(Nc1nc(C2CCCC2)nc2c1cnn2C)c1ccncc1 (centres undefined) — higher, 50.8%
- O=S(=O)(CC1CCCCO1)Nc1cnn(CC(F)F)c1 (centres undefined) — higher, 9.76%
- COc1ccc(OCCc2cc(C3CCN(CC(C)C)C3)n[nH]2)cc1 (centres undefined) — higher, 15.15%
- CCCN1CCC(c2cc(CCOc3ccc(C(F)(F)F)cc3)[nH]n2)C1 (centres undefined) — higher, 58%
- Clc1ccc(OCCc2cc(C3CCN(c4ncccn4)C3)n[nH]2)cc1 (centres undefined) — higher, 36.22%
- O=C(NCc1ccon1)c1c(F)cc(Br)cc1F — lower, -7.83%
- Cc1nc2ccc(C(=O)N3CCn4c(nnc4C4CC4)C3)cc2nc1C — higher, 48.6%
- Cc1cc2ccccc2n1CCC(=O)N1CCCC2(CC1)CNC(=O)O2 (centres undefined) — higher, 65.7%
- Cc1cc2ccccc2n1CCC(=O)N1CCC2(CC1)CNC(=O)C2 — higher, 29.4%
- O=C1NCC2(CCCN(C(=O)CCn3cnc4ccccc43)CC2)O1 (centres undefined) — higher, 35.8%
- Cc1cc(NC(=O)CN2CCc3cncnc3C2)no1 — higher, 16.8%
- Cc1cc(C2CCCN2Cc2cc(=O)n(C)c(=O)n2C)no1 (centres undefined) — lower, -10.3%
- C[C@H](c1ccc(Cl)cc1)n1c(C2CC2)n[nH]c1=O — higher, 24.4%
- C[C@H](c1ccc(F)cc1)n1c(C2CCN(C)CC2)n[nH]c1=O — higher, 76.8%
- Cc1nc(N2CCCC2)nc2c1CCN(C(=O)C1CCCCC1)CC2 — lower, -42.8%
- CCOc1ccnc(N2CCN(C(=O)c3ccncc3)CC2)n1 — higher, 34.7%
- CC(C)(C)c1n[nH]cc1CNC1CCC(OCC(F)(F)F)CC1 (centres undefined) — lower, -18.5%
- CCN(Cc1ccc2c(c1)OCO2)S(=O)(=O)N(C)C(C)C — higher, -4.16%
- CC(C)N(C)S(=O)(=O)N(C)Cc1ccc2c(c1)OCCO2 — lower, -10.1%
- CC(C)N(C)S(=O)(=O)N(C)Cc1ccc2c(c1)OCO2 — higher, 54.3%
- Cc1nc(C)n(CC2CCCN2CC(=O)N(C)Cc2ccc(C)o2)n1 (centres undefined) — higher, 74.2%
- Cc1cnn(CC2CCCN2CC(=O)N(C)Cc2ccc(C)o2)c1 (centres undefined) — lower, -10.3%
- Cc1ccc(CN(C)C(=O)CN2CCCCC2Cn2cncn2)o1 (centres undefined) — higher, 40.5%
- Cc1nc(C)n(CC2CCCCN2CC(=O)N(C)Cc2ccco2)n1 (centres undefined) — higher, 28.6%
- Cc1cnn(CC2CCCCN2CC(=O)N(C)Cc2ccc(C)o2)c1 (centres undefined) — higher, 53.4%
- Cc1cc(C)n(CC2CCCN2CC(=O)N(C)Cc2ccc(C)o2)n1 (centres undefined) — higher, 45.7%
- CN(C)c1nc2n(c(=O)n1)CCN2C(=O)Nc1cccc(Cl)c1 — higher, 78.1%
- CN(C)c1nc2n(c(=O)n1)CCN2C(=O)Nc1ccc(Cl)cc1 — lower, -25.5%
- CN(C)c1nc2n(c(=O)n1)CCN2C(=O)Nc1ccc(Cl)c(Cl)c1 — higher, 28.4%
- CCN1CCNC(=O)C12CCN(C(=O)Cc1ccsc1)CC2 — lower, -23.1%
- CC(C)N(C)CC(=O)Nc1nccn1Cc1ccccc1Cl — lower, -11.9%
- CS(=O)(=O)CCC(=O)Nc1cnn(-c2ccccc2Cl)c1 — higher, 43.7%
- CCOCCOC(C)C(=O)Nc1ccnn1-c1ccccc1C (centres undefined) — higher, 39.7%
- CCOCC(=O)Nc1nccn1Cc1ccccc1Cl — higher, 22.8%
- CS(=O)(=O)CCC(=O)Nc1nccn1Cc1ccccc1Cl — higher, 53.5%
- CC(=O)Nc1nccn1Cc1ccccc1Cl — higher, 50.5%
- CC(OCC1CC1)C(=O)Nc1nccn1Cc1ccccc1 (centres undefined) — higher, 44.7%
- Cn1ccc(C(=O)Nc2nccn2Cc2ccccc2Cl)cc1=O — higher, 9.91%
- CCOCCOC(C)C(=O)Nc1nccn1Cc1ccccc1 (centres undefined) — higher, 89.6%
- O=C(NCCn1ccnc1)NCC(c1ccco1)N1CCCC1 (centres undefined) — lower, -14%
- Cc1nccn1[C@@H]1CC[C@@H](N(C)S(=O)(=O)c2ccccc2F)[C@H]1O — higher, -0.05%
- Cc1occc1C(=O)NCC1OCCc2cn(C)nc21 (centres undefined) — lower, -14.2%
- COCCCNc1c(-c2ccccc2)c(=O)c1=O — higher, 25.3%
- CC(Cc1cccc(F)c1)NCc1cnc(N2CCN(C)CC2)nc1 (centres undefined) — higher, 23.2%
